Screening data (PubChem BioAssay)
A selection: hits, their analogues and other compounds. The true share with any hit is near 19%.
TDP1 cell CPT – growth inhibition of DT40 Tdp1-/-;hTDP1 cells with camptothecin (screen for TDP1 inhibitors). chicken DT40 Tdp1-/-;hTDP1 cells + 20 nM CPT, ATP luminescence, 48 h. Potency, µM (titrated, usually from 46.2 µM), for inactives: at the highest dose activity change, negative = growth inhibition, actives largely listed as inhibitors. 420,000 tested, 12% active; further: potency means the concentration at half of the fitted maximal effect; nearly all actives have a fitted effect of over 55% in size
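Chicken DT40 Tdp1-/- cells complemented with human TDP1, 400 cells/well, exposed to compounds plus 20 nM camptothecin for at least 48 h at 37 C; viability read as ATP content by CellTiter-Glo luminescence.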
IL1B secr inh – inhibitors of inflammasome signaling (IL-1 beta secretion); AID 743279; activity change, % at 57.5 µM; THP-1 LPS/ATP IL-1B secretion, AlphaLISA, 16 h; active compounds read low; 360,000 tested, 4.7% active; in the data active means activity change below about -50%; inconclusive means mostly about -30% to -49%
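THP-1 cells pretreated 1 hr with compounds (up to 57.5 uM final), then stimulated with LPS (250 ng/mL final) plus ATP (1.25 mM final); secreted IL-1B measured by AlphaLISA after 16 hr, decreased signal indicating inhibition.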
TDP1 cell noCPT – qHTS for Inhibitors of human tyrosyl-DNA phosphodiesterase 1 (TDP1): qHTS in cells in absence of CPT | DT40 Tdp1-/- hTDP1 cells, no CPT, ATP luminescence, 48 h | Potency, µM (titrated, usually from 46.2 µM), without a hit: top-dose activity change, negative = growth inhibition, usual class: inhibitors | 420,000 tested, 15% active; further: potency means the concentration at half of the fitted maximal effect; nearly all actives have a fitted effect of over 55% in size
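DT40 Tdp1-/-;hTDP1 cells, no CPT (DMSO vehicle only), 400 cells/well; compounds pin-transferred; ≥48 hr, 37 °C; CellTiter-Glo 30 min RT dark, luminescence read.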
TDP1 inh – inhibitors of human tyrosyl-DNA phosphodiesterase TDP1; Q9NUW8; recombinant TDP1, AlphaScreen DNA substrate cleavage; Potency, µM (doses to about 130 µM), for inactives: at the highest dose activity change, negative = inhibition, hits mostly inhibitors; 350,000 tested, 0.28% active; AID 485290; further: potency means the concentration at half of the fitted maximal effect; nearly all actives have a fitted effect of over 40% in size
Target sequence (Q9NUW8 whole entry, looked up): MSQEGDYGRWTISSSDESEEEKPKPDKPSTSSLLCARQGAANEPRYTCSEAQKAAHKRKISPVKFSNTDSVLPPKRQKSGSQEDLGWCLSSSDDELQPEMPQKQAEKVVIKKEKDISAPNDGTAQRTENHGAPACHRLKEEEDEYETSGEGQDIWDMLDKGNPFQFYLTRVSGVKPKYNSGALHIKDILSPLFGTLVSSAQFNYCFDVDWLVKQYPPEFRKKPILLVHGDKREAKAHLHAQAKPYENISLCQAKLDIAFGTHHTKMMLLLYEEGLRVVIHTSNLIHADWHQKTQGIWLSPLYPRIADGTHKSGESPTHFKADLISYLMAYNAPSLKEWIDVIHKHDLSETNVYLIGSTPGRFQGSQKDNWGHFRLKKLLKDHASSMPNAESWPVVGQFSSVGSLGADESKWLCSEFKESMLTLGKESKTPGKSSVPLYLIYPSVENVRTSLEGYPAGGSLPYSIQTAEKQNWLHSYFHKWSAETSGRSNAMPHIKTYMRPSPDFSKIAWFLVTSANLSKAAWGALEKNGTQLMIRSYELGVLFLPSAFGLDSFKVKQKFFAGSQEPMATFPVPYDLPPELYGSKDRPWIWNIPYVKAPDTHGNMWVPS
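Steps: enzyme plus compound, 15 min RT; add biotin/phosphotyrosine-FITC oligonucleotide (15 nM final), react 5 min; add donor/acceptor beads (10 ug/ml final), 10 min; read AlphaScreen. Tdp1 at 1 nM final.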
Giardia kill – Giardia lamblia killing. Giardia lamblia trophozoite viability. activity change, % at 7.66 µM, hits read low. 340,000 tested, 0.15% active. AID 540267; in the data active means activity change below about -80%; inconclusive means between about -30% and that limit;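 further: parasites exposed to compound for two days anaerobically before the ATP read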
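Killing of trophozoites was scored by loss of ATP luminescence after a 48 hrs anaerobic exposure to compounds at 37 deg C, using 100 cells per well.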
ELG1 repair inh – blocks ELG1-dependent DNA repair in HEK293T cells; HEK293T ELG1-luciferase reporter, luminescence, 16 h; DNA damage induced by 5-fluorouridine; Potency, µM (doses to about 46.1 µM), without a hit: at the highest dose activity change, negative = inhibition, hits mostly inhibitors; 330,000 tested, 2.3% active; AID 504467; further: potency means the concentration at half of the fitted maximal effect; nearly all actives have a fitted effect of over 55% in size
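HEK293T cells expressing luciferase-tagged ELG1 (2,000/well) received 5-Fluorouridine plus compound or DMSO for 16 hr at 37 °C. Luciferase was read by ONE-Glo luminescence after 30 min at room temperature.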
Numbers without * were called inactive; [ ] = another dose, or the depositor's remark. Unless noted, the call rests on the fitted dose curve; in most records, active means well fitted curve in the direction sought with a large enough effect; inconclusive means small, poorly fitted or top-dose-only effect, or another doubt; inactive means no such curve, though single readings can be large; an effect the other way counts as inactive or inconclusive. On the % scale 0 is the no-effect control and ±100 the full control effect.

For C[C@H](NC(=O)c1ccco1)C(=O)N1CCCC1 the results were TDP1 cell CPT -1%, IL1B secr inh -8, TDP1 cell noCPT -3%, TDP1 inh 0%, Giardia kill -12 and ELG1 repair inh -7%.
`CCc1cc2c(cc3c(=O)n(CC(=O)NC4CCCCC4)ncn32)s1` gave TDP1 cell CPT 1%, TDP1 cell noCPT -13% and TDP1 inh -2%.
`COc1cc(C2CC(=O)c3c([nH]c(C(=O)OC4CCCC4)c3C)C2)cc(OC)c1OC` (stereo not given) gave TDP1 cell CPT 1.6µM*, TDP1 cell noCPT 1.8µM* and TDP1 inh 11%.
`Cc1ccc(C)c2[nH]c(=O)c(CN(CCN3CCCC3)C(=O)Nc3ccc(F)cc3)cc12` gave TDP1 cell CPT inconclusive, IL1B secr inh inconclusive, TDP1 cell noCPT 15µM*, TDP1 inh 1%, Giardia kill 11 and ELG1 repair inh inconclusive.
O=C(CC1C(=O)OCCN1Cc1ccccc1)Nc1cccc(Cl)c1 (stereo not given) was read as TDP1 cell CPT inconclusive, TDP1 cell noCPT -24% and TDP1 inh 5%.
Screening COc1cccc(Nc2nc(-c3cccs3)nc3ccccc23)c1 returned TDP1 cell CPT inconclusive, IL1B secr inh -58*, TDP1 cell noCPT 23µM*, TDP1 inh 0%, Giardia kill -17 and ELG1 repair inh 23µM*.
COc1ccc(Nc2cc(C(=O)NCCCN(C)Cc3ccccc3)c3ccccc3n2)cc1OC was read as TDP1 cell CPT 23µM*, TDP1 cell noCPT 21µM* and TDP1 inh 7%.
`O=C(CS(=O)(=O)c1cn(CC(=O)N2CCOCC2)c2ccccc12)Nc1ccccc1F` gave TDP1 cell CPT 16%, IL1B secr inh inactive, TDP1 cell noCPT -6%, TDP1 inh 6%, Giardia kill 2 and ELG1 repair inh 3%.
Screening N#Cc1ccccc1NC(=O)C(=O)NCC(c1cccnc1)N1CCc2ccccc21 (stereo not given) returned TDP1 cell CPT 21µM*, TDP1 cell noCPT 16µM* and TDP1 inh 4%.
`COc1cc(C(=O)OCC(=O)Nc2nnc(-c3ccccc3)o2)cc(OC)c1OC` gave TDP1 cell CPT -18%, IL1B secr inh -3, TDP1 cell noCPT -6%, TDP1 inh -6%[0.505 µM], Giardia kill 8 and ELG1 repair inh -4%.
`CCCCN(CC)CCCNC(=O)c1cn(CC)c2ccc(S(=O)(=O)N3CCOCC3)cc2c1=O` gave TDP1 cell CPT -7%, TDP1 cell noCPT -5% and TDP1 inh 0%.
Screening CCN1CCCC1CNC(=O)c1cnn(-c2nccc(-c3ccco3)n2)c1C1CC1 (stereo not given) returned TDP1 cell CPT 5% and TDP1 cell noCPT 3%.
Screening COc1cc(C(=O)Nc2ccc(Br)cc2C(=O)c2cc(OC)c(OC)c(OC)c2)cc(OC)c1OC returned TDP1 cell CPT 13µM*, IL1B secr inh 29, TDP1 cell noCPT 3.7µM*, TDP1 inh 2%, Giardia kill 12 and ELG1 repair inh inconclusive.
